Measurements from PubChem BioAssay (NCATS).
“And” between values parts separate entries of the source, which are not always exact repeats. Equal entries are not always repeated. Inconclusive results are not listed. Where a structure was tested more than once in an assay, its records may differ in their call. The source made the active and inactive calls. The call rests on the fitted dose curve; in most records, active means well fitted inhibition curve with a large enough effect; inconclusive means small, poorly fitted or top-dose-only effect; inactive means flat fitted curve, though single readings scatter.

Columns and labels:
[1] = tested on: CRL-7250; test: Cytotoxic Profiling of Annotated Libraries Using Quantitative High-Throughput Screening (AID 1296008); conditions: Five cell lines viability, CellTiter-Glo ATP luminescence, 48-72 h; max response: stronger effect = lower value; further: potency means the concentration at half of the fitted maximal effect; on max response: on the % scale 0 is the no-effect control and ±100 the full control effect
Procedure, shortened: (§1)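 Cytotoxicity was measured as CellTiter-Glo ATP luminescence, read after 10 min at room temperature. Compound treatment of the cells lasted 48 or 72 hr at 37 degrees Celsius in a qHTS format.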

[2] = tested on: HEK293; test: as above; conditions: Five cell lines viability, CellTiter-Glo ATP luminescence, 48-72 h; max response: stronger effect = lower value
Procedure, shortened: as §1

[3] = tested on: HaCat; test: as above; conditions: Five cell lines viability, CellTiter-Glo ATP luminescence, 48-72 h; max response: stronger effect = lower value
Procedure, shortened: as §1

[4] = tested on: KB-3-1; test: as above; conditions: Five cell lines viability, CellTiter-Glo ATP luminescence, 48-72 h; max response: stronger effect = lower value
Procedure, shortened: as §1

[5] = tested on: NIH3T3; test: as above; conditions: Five cell lines viability, CellTiter-Glo ATP luminescence, 48-72 h; max response: stronger effect = lower value
Procedure, shortened: as §1

[6] = tested on: HACAT; test: qHTS assay to identify novel small-molecules to repurpose for Merkel cell carcinoma treatment (AID 1296009); conditions: MCC and control cell lines, CellTiter-Glo viability, 72 h; at 44.8 µM (top of the series) unless noted
Procedure, shortened: (§2)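 Cell viability, measured as CellTiter-Glo luminescence, was normalized between DMSO and no-cell wells. The cells had been exposed to 8- or 11-point compound dilutions for 72 hr at 37 degree celsius.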

[7] = tested on: MCC-13; test: as above; conditions: MCC and control cell lines, CellTiter-Glo viability, 72 h; series mostly up to 46 µM
Procedure, shortened: as §2

[8] = tested on: MCC-26; test: as above; conditions: MCC and control cell lines, CellTiter-Glo viability, 72 h; series mostly up to 46 µM
Procedure, shortened: as §2

[9] = tested on: W2; test: qHTS profiling for inhibitors of Plasmodium falciparum proliferation (AID 504749); further: potency means the concentration at half of the fitted maximal effect; conditions: P. falciparum in erythrocytes, SYBR Green DNA, 72 h; series mostly up to 28.7 µM
Procedure, shortened: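 SYBR Green fluorescence of parasite DNA, read after lysis and overnight dark incubation, measured growth over 72 h in erythrocyte culture at 0.3% parasitemia and 2.5% hematocrit. Data normalised to DMSO and 0.29 uM artemisinin, with plate-drift correction.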
Further: nearly all actives have a fitted effect of over 60% in size.

CO[C@@]1(NC(=O)CSCC#N)C(=O)N2C(C(=O)O)=C(CSc3nnnn3C)CS[C@@H]21
inactive: max response [1] 2.03% | max response [2] -2.42% | outcome [3] | max response [4] 1.86% | max response [5] -0.696% | outcome [6] | Potency [7] | Potency [8]

CC(C)(Oc1ccc(CCNC(=O)c2ccc(Cl)cc2)cc1)C(=O)O
inactive: Potency [9] | max response [1] -10.1% | max response [2] -102% | outcome [3] | max response [4] 2.41% | outcome [5] | outcome [6] | Potency [7] | Potency [8]

C[N+](C)(C)CCOC(=O)CCC(=O)OCC[N+](C)(C)C
inactive: Potency [9] | max response [1] 1.65% | max response [2] 4.43% | outcome [3] | max response [4] 1.17% | outcome [5] | outcome [6] | Potency [7] | Potency [8]

CCCOc1ccccc1-c1nc2n[nH]nc2c(=O)[nH]1
inactive: max response [1] -0.525% | max response [2] 2.92% | outcome [3] | max response [4] -27% | max response [5] -1.31% | outcome [6] | Potency [7] | Potency [8]

NC(N)=N/N=C/c1c(Cl)cccc1Cl
active: Potency [9] 12 µM | Potency [2] 18.8 µM
inactive: max response [1] 3.75% | max response [3] -6.3% | max response [4] 0.665% | max response [5] 3.93% | Potency [7] | Potency [8]

c1cnc(N2CCN(Cc3ccc4c(c3)OCO4)CC2)nc1
inactive: Potency [9] | max response [1] -1.35% | outcome [3] | max response [4] -6.36% | max response [5] -2.83% | outcome [6] | Potency [7] | Potency [8]

Brc1c(NC2=NCCN2)ccc2nccnc12
active: Potency [9] 5.36 µM
inactive: max response [1] -13% | max response [2] -12.5% | max response [5] -5.35% | Potency [7] | Potency [8]

CCCCNc1c(C(=O)OCC)c(C)nc2c1cnn2CC
inactive: max response [1] -21.3% | max response [3] -1.24% | max response [4] 1.34% | Potency [7] | Potency [8]

COc1ccc(CCN(C)CCCC(C#N)(c2cc(OC)c(OC)c(OC)c2)C(C)C)cc1OC (stereo unspecified)
inactive: max response [1] -12.1% | outcome [3] | max response [5] 0.424% | outcome [6] | Potency [7] | Potency [8]
active: Potency [9] 2.39 µM

CN(C)[C@@H]1C(=O)C(C(N)=O)=C(O)[C@@]2(O)C(=O)C3=C(O)c4c(O)ccc(Cl)c4[C@@H](O)[C@H]3C[C@@H]12
inactive: outcome [1] | outcome [3] | max response [4] -3.68% | outcome [5] | outcome [6] | Potency [7] | Potency [8]

CCc1c(C)[nH]c2c1C(=O)C(CN1CCOCC1)CC2 (stereo unspecified)
inactive: outcome [1] | max response [2] -11.2% | outcome [5] | Potency [7] | Potency [8]

Cc1nc2sccn2c(=O)c1CCN1CCC(=C(c2ccc(F)cc2)c2ccc(F)cc2)CC1
inactive: outcome [1] | max response [3] -3.76% | max response [5] -6.97% | Potency [7] | Potency [8]

CN(C)CC/C=C1\c2ccccc2COc2ccccc21
inactive: max response [1] -15.2% | outcome [3] | max response [4] 4.58% | max response [5] 0.829% | outcome [6] | Potency [7] | Potency [8]
active: Potency [9] 1.2 µM

N[C@@H](COP(=O)(O)O)C(=O)O
inactive: outcome [1] | max response [2] -2.26% | max response [5] -2.11% | Potency [7] | Potency [8]

CN/C(=C\[N+](=O)[O-])NCCSCc1ccc(CN(C)C)o1
inactive: max response [2] 0.484% | outcome [3] | max response [4] 15% | max response [5] -4.45% | outcome [6] | Potency [7] | Potency [8]

COc1ccc2c(c1OC)C(=O)O[C@@H]2[C@H]1c2c(cc3c(c2OC)OCO3)CCN1C
inactive: max response [1] 4.94% | max response [4] -12.5% | max response [5] -0.798% | Potency [7] | Potency [8]

CCCN1C[C@H](CSC)C[C@@H]2c3cccc4[nH]cc(c34)C[C@H]21
inactive: max response [1] -3.21% and -8.84% | max response [3] 4.81% and -5.73% | max response [5] -7.31% | Potency [7] | Potency [8]
active: Potency [9] 5.36 µM | Potency [5] 21.1 µM

CNCCC(Oc1ccccc1OC)c1ccccc1 (stereo unspecified)
inactive: max response [1] -0.295% | max response [3] 1.07% | max response [4] 0.271% | max response [5] -6.28% | Potency [7] | Potency [8]
active: Potency [9] 4.26 µM

CCN(CC)CCCN(c1ccccc1)C1Cc2ccccc2C1
active: Potency [9] 0.601 µM
inactive: max response [1] 2.42% | outcome [3] | max response [5] -8.45% | outcome [6] | Potency [7] | Potency [8]

OCCN1CCN(CCCN2c3ccccc3C=Cc3ccccc32)CC1
active: Potency [9] 1.51 µM
inactive: outcome [1] | outcome [3] | max response [4] -12.9% | outcome [5] | outcome [6] | Potency [7] | Potency [8]

CCO/C([O-])=N/c1c[n+](N2CCOCC2)no1
inactive: Potency [9] | outcome [1] | max response [2] -1.87% | max response [4] -5.15% | max response [5] -0.944% | Potency [7] | Potency [8]

O=C(CCCN1CCC(O)(c2cccc(C(F)(F)F)c2)CC1)c1ccc(F)cc1
active: Potency [9] 2.69 µM
inactive: max response [1] -19.1% | max response [3] 0.0234% | Potency [7] | Potency [8]

CC(N=C(NC#N)Nc1ccncc1)C(C)(C)C (stereo unspecified)
inactive: Potency [9] | outcome [1] | outcome [3] | max response [5] 0.852% | outcome [6] | Potency [7] | Potency [8]

Nc1nc(N)c2nc(-c3ccccc3)c(N)nc2n1
inactive: max response [1] -19.7% | max response [3] -19.1% | Potency [8]

C[C@]12CC[C@@H]3c4ccc(O)cc4C[C@@H](CCCCCCCCCS(=O)CCCC(F)(F)C(F)(F)F)[C@H]3[C@@H]1CC[C@@H]2O (stereo partly specified)
inactive: max response [1] -49.4% | max response [3] -6.63% | max response [5] -7.29% | Potency [7] | Potency [8]

C=CCc1ccccc1OCC(O)CNC(C)C (stereo unspecified)
inactive: max response [1] -1.4% | max response [3] 4.41% | max response [4] 2.54% | max response [5] -0.59% | Potency [7] | Potency [8]
active: Potency [9] 2.39 µM

c1cc(CN2CCCCC2)cc(OCCCNc2nc3ccccc3s2)c1
inactive: max response [1] -17.3% | outcome [3] | outcome [6] | Potency [8]
active: Potency [9] 4.78 µM

CN(C)CCCN1c2ccccc2Sc2ccccc21
active: Potency [9] 0.572 µM
inactive: max response [1] 0.274% | outcome [3] | max response [5] -1.44% | outcome [6] | Potency [7] | Potency [8]

CCC(=O)c1ccc2c(c1)N(CCCN(C)C)c1ccccc1S2
active: Potency [9] 3.01 µM
inactive: max response [1] -1.9% | outcome [3] | max response [4] -0.0737% | max response [5] -21.3% | outcome [6] | Potency [7] | Potency [8]

CCn1ccnc1CC1COc2ccccc2O1 (stereo unspecified)
inactive: max response [1] -3.72% | max response [3] 2.89% | max response [4] 19.9% | max response [5] -3.18% | Potency [7] | Potency [8]

CCCC(C(=O)OCCN(CC)CC)(c1ccccc1)c1ccccc1
inactive: max response [1] -17.9% | max response [3] -7.15% | max response [5] -27.5% | Potency [8]
active: Potency [9] 7.57 µM

OC(CCN1CCCCC1)(c1ccccc1)C1CCCCC1 (stereo unspecified)
active: Potency [9] 6.01 µM
inactive: outcome [1] | outcome [3] | max response [4] -15.6% | max response [5] -0.663% | outcome [6] | Potency [7] | Potency [8]

CCCCCCCC/C=C\CCCCCCCC(=O)NCc1ccc(O)c(OC)c1
inactive: max response [1] -0.832% | outcome [3] | max response [4] -3.68% | max response [5] -24.7% | outcome [6] | Potency [7] | Potency [8]

CC(=O)[C@@]1(O)CC[C@H]2[C@@H]3CCC4=CC(=O)CC[C@]4(C)[C@H]3CC[C@@]21C
inactive: Potency [9] | outcome [1] | max response [3] 1.18% | max response [4] -5.68% | max response [5] 2.18% | Potency [7] | Potency [8]

COC(=O)[C@H]1[C@H]2C[C@@H]3c4[nH]c5cc(OC)ccc5c4CCN3C[C@H]2C[C@@H](OC(=O)c2cc(OC)c(OC)c(OC)c2)[C@@H]1OC
active: Potency [9] 3.79 µM
inactive: max response [1] 0.615% and 0.375% | max response [3] -6.17% and -7.84% | max response [4] 21.8% and -5.12% | max response [5] -3.91% and -6.42% | Potency [7]

CCOC(=O)C1=C(C)NC(C)=C(C(=O)OC)C1c1cccc([N+](=O)[O-])c1 (stereo unspecified)
inactive: outcome [1] | outcome [3] | max response [5] -0.464% | outcome [6] | Potency [7] | Potency [8]

O=c1[nH]c(=O)n([C@H]2C[C@H](O)[C@@H](CO)O2)cc1Br
inactive: Potency [9] | max response [1] 0.0744% | max response [3] 2.47% | max response [4] 2.61% | max response [5] 1.37% | Potency [7] | Potency [8]

CN1CCN(C2=Nc3ccccc3Oc3ccc(Cl)cc32)CC1
inactive: outcome [1] | max response [3] -5.97% | max response [4] 6.07% | max response [5] -11% | Potency [7] | Potency [8]

C[C@]12CCC(=O)C=C1CC[C@@H]1[C@@H]2CC[C@@]2(C)[C@H]1CC[C@]2(O)C(=O)CO
inactive: Potency [9] | max response [1] -9.98% | max response [3] -3.7% | max response [4] -11.6% | max response [5] -17.4% | Potency [7] | Potency [8]

COc1ccc(CN(CCN(C)C)c2ccccn2)cc1
active: Potency [9] 7.57 µM
inactive: max response [1] 1.58% | outcome [3] | max response [4] -13% | max response [5] 2.14% | outcome [6] | Potency [7] | Potency [8]
